Measured values as given in PubChem BioAssay (Tox21).
“And” between values parts separate entries of the source, which are not always exact repeats. Equal entries are not always repeated. Inconclusive results are not listed. Entries that show only a call come without a potency. Some structures have more than one record in an assay (separate samples or runs), and their calls can disagree. The source made the active and inactive calls. Unless noted, the call rests on the fitted dose curve.
Potency means the concentration at half of the fitted maximal effect.

Experiment: qHTS assay to identify small molecule antagonists of the peroxisome proliferator-activated receptor gamma (PPARg) signaling pathway - cell viability counter screen (AID 743194; active means well fitted cell-killing curve with a large enough effect in the repeat runs; further: nearly all actives have a fitted effect of over 55% in size)
Conditions: PPARg-bla HEK293H viability, CellTiter-Glo luminescence, 17 h; Potency: co-treated with 50 nM rosiglitazone unless noted; series mostly up to 62.6 µM; activity change, negative = cytotoxicity: at the top concentration
Summary of the method: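 PPARg-UAS-bla HEK293H cells were plated, rested 5 h at 37 C, then treated with compounds plus rosiglitazone (50 nM final) for 17 h at 37 C; viability was then read by CellTiter-Glo luminescence after 30 min at room temperature.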
For O=[N+]([O-])c1ccc(O)c([N+](=O)[O-])c1, the “activity change, negative = cytotoxicity” value was -2.74% (inactive).
In the case of N[C@@H](Cc1ccc(N(CCCl)CCCl)cc1)C(=O)O, the Potency is reported as “inactive”.
For c1ccc(P(c2ccccc2)c2ccccc2)cc1, the Potency was “inactive”.
In the case of CCC(C)c1ccc(O)cc1 (stereo not given), the Potency is reported as “inactive”.
With CC(C)=CC1C(C(=O)OCc2coc(Cc3ccccc3)c2)C1(C)C (stereo not given) the Potency was “inactive”.
In the case of O=[N+]([O-])c1c(Cl)c(Cl)c(Cl)c(Cl)c1Cl, the “activity change, negative = cytotoxicity” value is reported as -28.9% (inactive).
With CC1(C)C(C=C(Cl)Cl)C1C(=O)OC(C#N)c1cccc(Oc2ccccc2)c1 (stereo not given) the Potency was “inactive”.
In the case of ClC1C(Cl)C(Cl)C(Cl)C(Cl)C1Cl (stereo not given), the Potency is reported as “inactive”.
With CCCCCc1cc(O)cc(O)c1 the “activity change, negative = cytotoxicity” value was 0.0995% [at 81.1 µM, co-treated with 50 nM rosiglitazone] (inactive).
With CCOc1cc(Oc2ccc(C(F)(F)F)cc2Cl)ccc1[N+](=O)[O-] the Potency was “inactive”.
In the case of Nc1ccc(-c2ccc(N)c(N)c2)cc1N, the Potency is reported as “inactive”.
For Brc1ccc(Oc2cc(Br)c(Br)cc2Br)c(Br)c1, the “activity change, negative = cytotoxicity” value was -5.7% (inactive).
For c1ccc(NNc2ccccc2)cc1, the Potency was “inactive”.
In the case of CCC(CC)Nc1c([N+](=O)[O-])cc(C)c(C)c1[N+](=O)[O-], the “activity change, negative = cytotoxicity” value is reported as 6.62% (inactive).
For CCCCN(CC)c1c([N+](=O)[O-])cc(C(F)(F)F)cc1[N+](=O)[O-], the “activity change, negative = cytotoxicity” value was 16.2% (inactive).
With Oc1ccc(-c2ccccc2)cc1 the Potency was “inactive”.
In the case of c1nc[nH]n1, the Potency is reported as “inactive”.
For CCC(C)c1cc([N+](=O)[O-])cc([N+](=O)[O-])c1O (stereo not given), the Potency was “inactive”.
With C=CC(=O)OCCO the Potency was “inactive”.
In the case of Cc1c(COC(=O)[C@@H]2[C@H](/C=C(\Cl)C(F)(F)F)C2(C)C)cccc1-c1ccccc1, the “activity change, negative = cytotoxicity” value is reported as -33.8% (inactive).
For C#CCOS(=O)OC1CCCCC1Oc1ccc(C(C)(C)C)cc1 (stereo not given), the Potency was 2.45 µM (active).
For Cc1cc(Cl)ccc1OCCCC(=O)O, the Potency was “inactive”.
With N#CCCCl the “activity change, negative = cytotoxicity” value was 26.9% (inactive).
With CC(C)N(C(=O)SCC(Cl)=C(Cl)Cl)C(C)C the Potency was “inactive”.
For Cc1cc(C)cc(C)c1, the Potency was “inactive”.
In the case of O=C(CCl)c1ccccc1, the Potency is reported as “inactive”.
With CCCCNC(=O)n1c(NC(=O)OC)nc2ccccc21 the Potency was “inactive”.
With CCOC(=O)C(C)OC(=O)c1cc(Oc2ccc(C(F)(F)F)cc2Cl)ccc1[N+](=O)[O-] (stereo not given) the Potency was “inactive”.
For CCC(C)(c1ccc(O)cc1)c1ccc(O)cc1, the “activity change, negative = cytotoxicity” value was -3.65% (inactive).
With Cc1ccc(N)c(N)c1 the Potency was “inactive”.
With CC(C)(c1cc(Cl)c(O)c(Cl)c1)c1cc(Cl)c(O)c(Cl)c1 the Potency was 49 µM (active) and 24.5 µM (active).
With CCC(=O)O[C@H]1CC[C@H]2[C@@H]3CCC4=CC(=O)CC[C@]4(C)[C@H]3CC[C@]12C the Potency was 49 µM [setting not given] (active) and inactive.
For CC(C)C(=O)OCC(C)(C)C(OC(=O)C(C)C)C(C)C (stereo not given), the Potency was 35 µM [setting not given] (active).
For Oc1cc(Cl)ccc1Cl, the “activity change, negative = cytotoxicity” value was 11% (inactive).
With CNC(=O)Oc1cccc2c1OC(C)(C)O2 the Potency was “inactive”.
For CCOc1cc(C=O)ccc1O, the Potency was “inactive”.

Experiment: qHTS assay for small molecule agonists of the antioxidant response element (ARE) signaling pathway (AID 743202; active means well fitted activation curve with a large enough effect in the signal ratio in the repeat runs, not every such curve was filed as active; the % refers to the signal ratio)
Conditions: HepG2 ARE-bla reporter, beta-lactamase FRET, 16 h; series mostly up to 73.3 µM; activation: at the top concentration
Summary of the method: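 Following a 16 h, 37 C exposure of reporter HepG2 cells (ARE-driven beta-lactamase, 2,000 cells/well) to compounds, FRET substrate was applied for 2 h at room temperature and fluorescence intensity recorded.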
In the case of O=[N+]([O-])c1ccc(O)c([N+](=O)[O-])c1, the Potency is reported as 48.8 µM (active).
With O=[N+]([O-])c1c(Cl)c(Cl)c(Cl)c(Cl)c1Cl the Potency was 24.2 µM (active).
In the case of ClC1C(Cl)C(Cl)C(Cl)C(Cl)C1Cl (stereo not given), the Potency is reported as “inactive”.
In the case of CCCCCc1cc(O)cc(O)c1, the Potency is reported as 48.8 µM (active) and 48.6 µM (active).
In the case of Brc1ccc(Oc2cc(Br)c(Br)cc2Br)c(Br)c1, the Potency is reported as “inactive”.
With CCC(CC)Nc1c([N+](=O)[O-])cc(C)c(C)c1[N+](=O)[O-] the “activation” value was 1.33% (inactive).
With CCCCN(CC)c1c([N+](=O)[O-])cc(C(F)(F)F)cc1[N+](=O)[O-] the Potency was “inactive”.
With Oc1ccc(-c2ccccc2)cc1 the Potency was 53.8 µM (active) and 21.7 µM (active).
In the case of c1nc[nH]n1, the “activation” value is reported as -1.41% (inactive).
In the case of CCC(C)c1cc([N+](=O)[O-])cc([N+](=O)[O-])c1O (stereo not given), the Potency is reported as “inactive and 611 nM (active)”.
For Cc1c(COC(=O)[C@@H]2[C@H](/C=C(\Cl)C(F)(F)F)C2(C)C)cccc1-c1ccccc1, the Potency was “inactive”.
For C#CCOS(=O)OC1CCCCC1Oc1ccc(C(C)(C)C)cc1 (stereo not given), the Potency was 970 nM (active) and 1.72 µM (active).
In the case of N#CCCCl, the Potency is reported as “inactive”.
In the case of CC(C)N(C(=O)SCC(Cl)=C(Cl)Cl)C(C)C, the “activation” value is reported as 1.76% (inactive).
With Cc1cc(C)cc(C)c1 the “activation” value was -8.97% (inactive).
In the case of CC(C)(c1cc(Cl)c(O)c(Cl)c1)c1cc(Cl)c(O)c(Cl)c1, the Potency is reported as 15.4 µM (active) and 19.3 µM (active).
For S=C1NCCN1, the “activation” value was -6.76% (inactive).
For Oc1cc(Cl)ccc1Cl, the “activation” value was 11.4% (inactive).

Experiment: qHTS assay for small molecule agonists of the antioxidant response element (ARE) signaling pathway - cell viability counter screen (AID 743203); further: nearly all actives have a fitted effect of over 55% in size
Conditions: ARE-bla HepG2 viability, CellTiter-Glo luminescence, 16 h; series mostly up to 73.3 µM; viability change, negative = cytotoxic: at the top concentration
Summary of the method: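 Measured in the same wells as the beta-lactamase ARE reporter, this read-out is CellTiter-Glo luminescence from HepG2 ARE-bla cells given compounds for 16 hrs.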
With O=[N+]([O-])c1ccc(O)c([N+](=O)[O-])c1 the “viability change, negative = cytotoxic” value was -25.8% [at 94.8 µM] (inactive).
In the case of N[C@@H](Cc1ccc(N(CCCl)CCCl)cc1)C(=O)O, the Potency is reported as “inactive”.
In the case of c1ccc(P(c2ccccc2)c2ccccc2)cc1, the Potency is reported as “inactive”.
For CCC(C)c1ccc(O)cc1 (stereo not given), the Potency was “inactive”.
For CC(C)=CC1C(C(=O)OCc2coc(Cc3ccccc3)c2)C1(C)C (stereo not given), the Potency was “inactive”.
With O=[N+]([O-])c1c(Cl)c(Cl)c(Cl)c(Cl)c1Cl the Potency was 19.3 µM (active).
With CC1(C)C(C=C(Cl)Cl)C1C(=O)OC(C#N)c1cccc(Oc2ccccc2)c1 (stereo not given) the Potency was “inactive”.
For ClC1C(Cl)C(Cl)C(Cl)C(Cl)C1Cl (stereo not given), the Potency was “inactive”.
For O=c1oc2ccccc2c(O)c1C(CC(O)c1ccc(-c2ccc(Br)cc2)cc1)c1ccccc1 (stereo not given), the “viability change, negative = cytotoxic” value was -20.8% (inactive).
In the case of CCCCCc1cc(O)cc(O)c1, the Potency is reported as “inactive”.
For CCOc1cc(Oc2ccc(C(F)(F)F)cc2Cl)ccc1[N+](=O)[O-], the Potency was “inactive”.
With Nc1ccc(-c2ccc(N)c(N)c2)cc1N the Potency was “inactive”.
For c1ccc(NNc2ccccc2)cc1, the Potency was “inactive”.
In the case of CCC(CC)Nc1c([N+](=O)[O-])cc(C)c(C)c1[N+](=O)[O-], the Potency is reported as “inactive”.
In the case of CCCCN(CC)c1c([N+](=O)[O-])cc(C(F)(F)F)cc1[N+](=O)[O-], the Potency is reported as “inactive”.
In the case of Oc1ccc(-c2ccccc2)cc1, the Potency is reported as “inactive”.
In the case of c1nc[nH]n1, the Potency is reported as “inactive”.
For CCC(C)c1cc([N+](=O)[O-])cc([N+](=O)[O-])c1O (stereo not given), the Potency was “inactive and 969 nM (active)”.
With C=CC(=O)OCCO the Potency was “inactive”.
With Cc1c(COC(=O)[C@@H]2[C@H](/C=C(\Cl)C(F)(F)F)C2(C)C)cccc1-c1ccccc1 the Potency was “inactive”.
With C#CCOS(=O)OC1CCCCC1Oc1ccc(C(C)(C)C)cc1 (stereo not given) the Potency was “inactive”.
For Cc1cc(Cl)ccc1OCCCC(=O)O, the Potency was “inactive”.
With N#CCCCl the Potency was “inactive”.
For CC(C)N(C(=O)SCC(Cl)=C(Cl)Cl)C(C)C, the Potency was “inactive”.
For Cc1cc(C)cc(C)c1, the Potency was “inactive”.
In the case of O=C(CCl)c1ccccc1, the Potency is reported as “inactive”.
With CCCCNC(=O)n1c(NC(=O)OC)nc2ccccc21 the Potency was “inactive”.
For CCOC(=O)C(C)OC(=O)c1cc(Oc2ccc(C(F)(F)F)cc2Cl)ccc1[N+](=O)[O-] (stereo not given), the Potency was “inactive”.
With CCC(C)(c1ccc(O)cc1)c1ccc(O)cc1 the “viability change, negative = cytotoxic” value was -24.5% (inactive).
For Cc1ccc(N)c(N)c1, the Potency was “inactive”.
In the case of CCC(=O)O[C@H]1CC[C@H]2[C@@H]3CCC4=CC(=O)CC[C@]4(C)[C@H]3CC[C@]12C, the Potency is reported as 68.6 µM (active) and inactive.
For S=C1NCCN1, the Potency was “inactive”.
With CC(C)C(=O)OCC(C)(C)C(OC(=O)C(C)C)C(C)C (stereo not given) the Potency was “inactive”.
In the case of Oc1cc(Cl)ccc1Cl, the Potency is reported as “inactive”.
In the case of CNC(=O)Oc1cccc2c1OC(C)(C)O2, the Potency is reported as “inactive”.
With CCOc1cc(C=O)ccc1O the Potency was “inactive”.
